TLR9-MyD88 block: inhibitors of TLR9-MyD88 association in cells, primary screen, cell-based, CHO, BLA complementation, fluorescence | inhibition, % at 4.98 µM | CCF4 FRET ratio | Toll-like receptor 9 (Homo sapiens) + Myeloid differentiation primary response protein … | 340,000 compounds, 0.21% hits;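 active = inhibition above the mean over all tested compounds plus 3 SD, cut at about 21% in these data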;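 also: 0% = DMSO only wells and 100% = clavulanate BLA inhibitor control wells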
NTR1 ag: agonists of human NTR1, primary screen, imaging, U2OS cells, beta-arrestin-GFP, high content; Neurotensin receptor type 1 (Homo sapiens), P30989; NTR1-U2OS beta-arrestin-GFP spot imaging, agonist mode; activation, % at 20 µM; 330,000 compounds, 0.17% hits;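 active = activation at or above 40% of the spot to cytoplasm intensity ratio, with at least 20 cells analyzed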;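 also: 0% = DMSO without peptide and 100% = 100 nM NTR1 peptide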
TLR4 MyD88 comp: inhibitors of TLR4-MyD88 association in cells, primary screen, cell-based, HeLa CL3-4, BLA complementation, FRET ratio. Toll-like receptor 4 (Homo sapiens) + Myeloid differentiation primary response protein …. HeLa CL3-4 TLR4/MyD88 BLA complementation. inhibition, % at 8.4 µM. 200,000 compounds, 0.18% hits. AID 861, 2007; in the data active = inhibition above about 25%;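 also: 0% = vehicle and 100% = reference inhibitor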
A1 inh: caspase 3/7 activation in MEF A1-2A-BIM cells, primary screen, A1 inhibitor project, cell-based, luminescence, HTS; AID 2462, 2010; caspase activation, % (no concentration beside the values); Caspase-Glo 3/7 luminescence, 3 h; percent of clofoctol response, vehicle zero; 330,000 compounds, 0.066% hits;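 active = over half of replicate activation scores above 10%, or exactly half above 10 with the replicate mean above 10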
NOD2-RIPK2 inh: NOD2-RIPK2 binding disruptors in cells, primary screen, fluorescence, CHO cells, BLA complementation. CCF4 ratio. inhibition, % at 4.98 µM. 360,000 compounds, 0.38% hits; in the data active = inhibition above about 21%;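 also: 0% = vehicle only and 100% = reference blocker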
Target sequence (O43353 whole entry, looked up): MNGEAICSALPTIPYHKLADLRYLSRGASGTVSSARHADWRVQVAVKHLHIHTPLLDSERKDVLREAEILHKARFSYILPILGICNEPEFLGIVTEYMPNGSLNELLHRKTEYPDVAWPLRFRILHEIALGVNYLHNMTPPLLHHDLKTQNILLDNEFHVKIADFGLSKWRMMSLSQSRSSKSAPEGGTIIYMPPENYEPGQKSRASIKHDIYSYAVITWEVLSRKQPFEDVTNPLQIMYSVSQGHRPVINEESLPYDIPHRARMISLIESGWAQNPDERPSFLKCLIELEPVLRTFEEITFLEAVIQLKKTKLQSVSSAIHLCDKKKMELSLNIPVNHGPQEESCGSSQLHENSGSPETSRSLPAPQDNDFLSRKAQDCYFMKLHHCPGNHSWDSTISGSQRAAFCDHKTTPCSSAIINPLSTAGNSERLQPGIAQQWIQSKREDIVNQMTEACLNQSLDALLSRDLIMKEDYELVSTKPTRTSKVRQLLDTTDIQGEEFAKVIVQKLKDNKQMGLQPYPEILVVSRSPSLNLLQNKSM
Beta2AR agonist: beta2AR agonists driving receptor internalization, primary screen, cell-based, FAP fluorogen, flow cytometry | AID 504454, 2011 | Am2.2-beta2AR cells | response, % (no concentration beside the values) | 340,000 compounds, 0.43% hits | Beta-2 adrenergic receptor (Homo sapiens), P07550;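 active = response above a set limit, near 3 SD of response in nonfluorescent compounds, cut at about 42% in these data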
Beta2AR ag CP1: beta2AR agonists via receptor internalization, confirmation, cell-based, FAP fluorogen, flow cytometry, single point, cherry pick 1. shares compounds with Beta2AR agonist. Am2.2-beta2AR cells, FAP surface receptor; hits give low values. percent response (surface receptor), % at 10 µM. 1,100 compounds, 25% hits. AID 540358, 2011;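 active = surface receptor percent response at or below 58%, roughly 3 SD from nonfluorescent compounds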
FAP fluor counter: fluorescence artifact in beta-2AR agonist FAP counterscreen; 1,100 tested, under 10 active; calls only at 10 µM; Am2.2 cells, FAP fluorogen flow cytometry; hits give low values; AID 588765; shares compounds with Beta2AR agonist;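 active = percent response below a set limit in fluorescence channel 1 and below 50% in channel 8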
* marks the source's active call; other numbers are inactive results; i = inactive; u = inconclusive; x = not tested or not shown. Only some compounds are listed: those with a hit (about 0.97% of all), similar ones and a draw of the others.

SMILES	TLR9-MyD88 block	NTR1 ag	TLR4 MyD88 comp	A1 inh	NOD2-RIPK2 inh	Beta2AR agonist	Beta2AR ag CP1	FAP fluor counter
CN(C)CCCn1c(SCC(=O)N2c3ccccc3Sc3ccccc32)nc2ccccc2c1=O	-0.8	x	-7.0	0.6	-1.2	49.2*	58.6	i
CCN(CC)C(=O)c1sc2nc(-c3cccs3)cc(-c3ccc(Cl)cc3)c2c1N	18.3	4.1	6.8	-0.1	-9.0	-87.9	x	x
O=C1c2cccc3cccc(c23)C(=O)N1Cc1cccnc1	8.7	-0.4	x	-0.8	-5.6	-0.8	x	x
CC(OC(=O)C1=COCCO1)C(=O)NC1CCCCC1C (stereo not given)	-13.9	0.4	x	-1.3	1.1	-2.0	x	x
CCOC(=O)COc1cccc2c(=O)n(CC(=O)NCc3ccc(F)cc3)ccc12	-1.6	0.8	x	1.9	13.8	50.6*	73.5	i
Cc1cc(C)n(-c2nc(-c3ccccc3)cs2)n1	3.8	1.4	1.8	1.5	-2.7	0.3	x	x
O=C(NCc1ccccc1)C(c1cccc2ccccc12)n1c(=O)c(-c2ccccc2)nc2ccccc21 (stereo not given)	x	x	x	x	-13.6	x	x	x
CN(C)S(=O)(=O)N1CCC(Oc2ccc(C(=O)N3CCCCCC3)cc2)CC1	3.4	x	x	x	-0.7	x	x	x
CC(=O)c1ccc(OCC(O)CN2CCN(S(=O)(=O)c3c(C)cc(C)cc3C)CC2)cc1 (stereo not given)	-1.4	x	x	u	2.3	4.3	x	x
Cc1ccccc1N=C/C=C1/C=C(c2ccccc2)OC(C)(C)O1	6.4	3.9	-3.6	-0.7	-3.0	42.6*	84.9	i
CC(=O)Nc1ccc(S(=O)(=O)N2CCC(Oc3ccc(-n4cnnn4)cc3)CC2)cc1	-2.0	0.2	x	0.6	-2.0	88.1*	11.6*	i
CCCN1C(=O)S/C(=C\c2ccc(N3CCOCC3)cc2C)C1=O	x	x	-10.2	x	x	x	x	x
CC(C)[C@H]1C(=O)Nc2ccccc2N1C(=O)N[C@@H](Cc1ccccc1)C(=O)N[C@H](Cc1ccccc1)C(=O)O	-10.2	-0.4	x	0.3	-3.6	4.3	x	x
Cc1ncc(CN2CCCC(C(=O)Nc3ccc(-c4cccc(F)c4)cc3)C2)s1 (stereo not given)	-13.8	1.1	x	1.9	-4.0	50.7*	24.6*	i
CC(Sc1nc(-c2ccccc2)cc(C(F)(F)F)n1)C(=O)N1CCCC1 (stereo not given)	-0.6	3.0	-10.1	-0.8	1.3	53.9*	54.6*	i
S=c1nc2ccccc2c2nc(-c3ccccc3)[nH]n12	0.8	3.6	3.5	-1.1	6.2	2.3	x	i
O=C(c1ccc(COc2ccccc2Cl)o1)N1N=C(C(F)F)CC1(O)C(F)F (stereo not given)	-7.5	1.3	0.6	0.5	4.8	3.0	x	x
CCc1noc(C)c1C(=O)N1CCCC(C(=O)c2cc(F)ccc2F)C1 (stereo not given)	5.6	-0.2	5.0	-0.8	-16.7	-3.4	x	x
Cn1c(=N)n(CC(=O)c2ccc(Br)cc2)c2ccccc21	-2.3	-0.1	x	-2.2	-3.1	43.0*	16.4*	i
CCn1cc(C(=O)O)c(=O)c2cc(F)c(N3CCN(S(=O)(=O)c4ccc(NC(C)=O)cc4)CC3)cc21	-5.7	1.3	-17.0	0.9	-1.8	56.2*	75.9	i
O=C(CC(c1ccccc1)c1ccccc1O)NCCN1CCOCC1 (stereo not given)	-8.1	-1.6	5.9	0.5	-2.8	-7.2	x	x
O=C(Nc1ccc2nc(-c3ccccc3)[nH]c2c1)c1ccco1	-2.5	1.4	-12.3	-6.1	-1.8	-8.6	x	x
C[N+](C)(CC#N)C/C=C\c1ccccc1	-4.7	-1.4	-6.6	-0.5	2.0	0.8	x	x
NC(=O)CC(NC(=O)c1ccccc1)c1ccc(N2CCN(c3ccccn3)CC2)c([N+](=O)[O-])c1 (stereo not given)	3.2	-6.4	x	0.4	-11.2	2.4	108.7	i
COc1ccc(S(=O)(=O)Nc2ccncc2)c(C)c1C	2.3	-1.3	-8.0	0.9	-5.6	-4.2	x	x
SMILES	TLR9-MyD88 block	NTR1 ag	TLR4 MyD88 comp	A1 inh	NOD2-RIPK2 inh	Beta2AR agonist	Beta2AR ag CP1	FAP fluor counter
Clc1ccc(Cl)c(OCCCCNCc2ccccc2)c1	2.6	2.1	-9.8	0.7	9.8	46.1*	113.7	i
Cc1nc([N+](=O)[O-])c(Br)n1CC(=O)c1ccc2ccccc2c1	-4.5	21.2	4.0	1.4	21.9*	42.7*	77.6	i
Cc1ccc(CSc2nc3c(c(N(C)C)n2)CCCC3)cc1	3.1	7.5	2.8	1.1	-10.1	-5.0	x	x
O=C(Nc1ccccc1)Nc1nc(-c2ccccc2)cs1	-0.9	2.7	x	-0.1	1.5	-2.1	x	x
O=C(CCc1ccc(S(=O)(=O)N2CCOCC2)cc1)Nc1nc(COc2ccccc2)cs1	-5.6	-0.7	1.4	-0.1	-9.5	62.4*	20.0*	i
O=C(Oc1c(CN2CCOCC2)cc(Cl)c2cccnc12)c1ccccc1F	5.3	6.2	-4.6	-0.1	-10.2	-9.7	110.7	i
COc1ccc(/C=N/Nc2cc(C)nc3ccc(OC)cc23)c(OC)c1	2.0	17.0	x	0.0	18.6	-1.8	x	x
Cc1ccc(CNC(=O)CCCc2c[nH]c3ccccc23)cc1	0.2	-0.2	x	1.4	1.1	51.5*	103.9	i
COc1cccc(NC(=O)CCc2nnc3ccc(N4CCN(c5cccc(OC)c5)CC4)nn23)c1	-9.1	1.3	x	-0.2	-4.7	5.7	x	x
O=C1C2CCCCN2C(=O)N1CCCCN1CCN(c2cccc(C(F)(F)F)c2)CC1 (stereo not given)	1.6	x	x	x	-5.0	59.3*	69.9	i
Nn1c(CSc2nc3ccccc3o2)nnc1CSc1nc2ccccc2o1	1.3	6.3	2.9	0.0	-35.7	-17.1	x	x
COc1ccc(C2CC(c3ccccc3)=NN2c2ccc(S(N)(=O)=O)cc2)cc1OC (stereo not given)	-8.8	0.3	-17.2	-0.9	-14.3	-0.7	x	x
CC1CCC(NC(=O)c2nn(C)c(=O)c3ccccc23)CC1 (stereo not given)	-3.5	x	x	x	-6.7	x	x	x
O=C(Nc1ccc2c(c1)OCCO2)C(c1ccccc1)n1c(=O)c(-c2ccco2)nc2ccccc21 (stereo not given)	x	x	x	x	5.1	x	x	x

High-throughput results from PubChem BioAssay.
